Experimental data taken from PubChem BioAssay (NCI).
Values joined by “and” are separate entries in the source; they are usually repeats but may differ in a detail not shown here. Identical values can stand only once. The panel holds about 83,000 compounds, 20% with a hit somewhere; the sample as a whole holds those more often.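 Treatment: one concentration, 48 hours, 96-well format. Scoring: percent growth, with anything below 10 considered active.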 Active and inactive are the calls of the source.

system: MDA-MB-468 breast; test: NCI-60 one-dose screen, 48 h (100 = growth as untreated, 0 = no growth, -100 = all killed); settings: 10 µM unless noted

Row | SMILES | growth
1 | NNC(=S)N1N=C(c2cc3ccccc3o2)CC1c1c[nH]c2ccccc12 (stereo not given) | 15.3% (inactive)
2 | O=C(Nc1ncc(Cc2ccccc2)s1)c1sc2ccccc2c1Cl | 7.07% (active)
3 | Cn1cc(-c2csc(-c3c[nH]c4ccc(F)cc34)n2)c2cccnc21 | -22.7% (active)
4 | O=C(CSc1nnc(-c2ccc(Cl)cc2)n1-c1ccccc1)Nc1cccc(F)c1 | 17.2% (inactive)
5 | O=C(O)CC1CCCCC1c1ccccc1 (stereo not given) | 105% (inactive)
6 | CCOC(=O)Cc1csc2nc(-c3ccccc3)nn12 | 108% (inactive)
7 | CN(C)CCOc1nc2c3cc([N+](=O)[O-])ccc3nn2c2ccccc12 | 60.2% (inactive)
8 | COc1ccc(C2C3=C(COC3=O)N(CCO)c3cc4c(cc32)OCCO4)cc1OC (stereo not given) | -32.1% (active)
9 | C#CCNC(=O)CC[C@]1(C)[C@H]2CC[C@@H]3[C@@H]([C@@](C)(O)CCC=C(C)C)CC[C@@]3(C)[C@]2(C)CC[C@H]1C(=C)C | 48.5% [100 µM] (inactive)
10 | N#Cc1c(-c2ccccc2)cc(-c2c[nH]c3ccccc23)nc1-c1c[nH]c2ccccc12 | 93% (inactive)
11 | CCn1c(Sc2nnc(Nc3ccccc3)s2)nc2c1c(=O)n(C)c(=O)n2C | 91.8% (inactive)
12 | COc1ccc2[nH]c(=O)c3c4ccccc4cn3c2c1 | 38% (inactive)
13 | COc1ccc(-c2oc3cc(O)cc(O)c3c(=O)c2OC)cc1O | -3.48% (active)
14 | CCN(CC)CCNc1ccc(Cl)cc1Cl | 108% (inactive)
15 | Cn1c2ccccc2c2c3c(c4c5ccccc5n(CCCCCC#N)c4c21)C(=O)N(O)C3=O | -49.5% (active)
16 | COc1cc([C@@H]2c3cc4c(cc3C(OC3O[C@@H]5COC(C)O[C@H]5[C@H](O)[C@H]3O)C3COC(=O)[C@@H]32)OCO4)cc(OC)c1O (stereo not given in full) | -31% (active)
17 | O=C(Cc1ccc(/C=C/C(=O)c2ncc[nH]2)cc1)Nc1ccc(Cl)cc1 | 9.49% (active)
18 | CCOC(=O)C1=C(C)C(Cl)=N/C1=C\c1[nH]c(Cl)c(C)c1C(=O)OCC | 102% (inactive)
19 | CC(CN1CCN(CCOCCO)CC1)CN1c2ccccc2Sc2ccc(Cl)cc21 (stereo not given) | 40.9% (inactive)
20 | CC1=C(C(=O)/C=C/c2ccc(N(C)C)cc2)C(c2ccccc2)NC(=S)N1 (stereo not given) | 102% (inactive)

Row | SMILES | growth
21 | Oc1c(Br)cc(Br)c2ccc(Cn3cc(-c4ccc(C(F)(F)F)cc4)nn3)nc12 | 30.8% (inactive)
22 | COc1ccc(CN(c2ccc(C)cc2)C2OC(=O)c3ccccc32)cc1OC (stereo not given) | 90.2% (inactive)
23 | COc1ccc(C(=O)Nc2ncc(Cc3cccc(Cl)c3)s2)cc1OC | -1.51% (active)
24 | O=C(/C=C/c1cccc(Nc2ccnc3cc(Cl)ccc23)c1)c1ccc(Cl)cc1 | 27.6% (inactive)
25 | COc1ccc(OC)c([N+](=O)[O-])c1C(=O)CNC(C)=O | 98% (inactive)
26 | CC1(C)CC(=O)c2c(ccc(C(=O)C[C@H](N)CO)c2N)O1 | 3.17% (active)
27 | CC[N+](C)(CC)CCO | 91.8% (inactive)
28 | O=C(c1ccc(O)cc1)C1[C@H](c2ccc(Cl)cc2)[C@@H](c2ccccc2)NC12C(=O)Nc1ccc(Cl)cc12 (stereo not given in full) | 39.4% (inactive)
29 | N#Cc1c(-c2ccccc2)cc(-c2ccccc2)n(CCCCCCC(=O)O)c1=O | 88.9% (inactive)
30 | COc1ccc2c(c1)sc1nc(-c3ccccc3)c(-c3ccc(O)c(OC)c3)n12 | 107% (inactive)
31 | CC(=O)c1ccc(Nc2nc(C(C)=O)c(C)s2)cc1 | 94.5% (inactive)
32 | O=C(Nc1nc2cc(C(=O)N3CCN(C(c4ccccc4)c4ccccc4)CC3)ccc2o1)c1ccc(NC2CCCCC2)c([N+](=O)[O-])c1 | 75.2% (inactive)
33 | CCOC(=O)CNC(=O)C1(NC(=O)CNC(=O)OCc2ccccc2)CCCC1 | 131% (inactive)
34 | O=C(c1ccccc1)C(Br)C(Br)c1ccccc1 (stereo not given) | 72.3% (inactive)
35 | CN(C)C1CCN(C(=O)c2ccc(NC(=O)Nc3ccc(-c4nc(N5CCOCC5)nc(N5CCOCC5)n4)cc3)cc2)CC1 | -49.1% [2.5 µM] (active)
36 | N#Cc1cnc(NCCc2ccncc2)nc1-n1cnc2ccccc21 | 74.2% (inactive)
37 | COc1ccc(C2=Cn3c(CCC(=O)c4nc5ccccc5[nH]4)nnc3SC2)cc1 | 77.4% (inactive)
38 | Nc1nc2ncc(CNc3ccc(C(=O)N[C@@H](CCc4nn[nH]n4)C(=O)O)cc3)nc2c(=O)[nH]1 | 93.9% (inactive) and 98.6% (inactive)
39 | CCOC(=O)C1=C(Nc2ccc(Br)cc2)C(=O)N(CC)C1 | 101% (inactive)
40 | CCN1CCC[C@H]1c1cc(O)c2c(c1OC)C[C@H]1C[C@H]3[C@H](N)C(=O)C(C(N)=O)=C(O)[C@@]3(O)C(=O)C1=C2O | -18.7% (active)
